From PubChem BioAssay AID1159580 (chemical genetic matrix, 2015)
Screen size: about 5,500 compounds; about 2,000 (36%) were called active. Inconclusive results (about 18%) are left out. Cut-off read from the data, not from the text of the source: active = normalized growth mostly below about 0.91 (no sharp cut-off); inconclusive = no clear call, values can overlap the other calls; inactive = mostly above about 0.92. The list shows a part of the results.

Experiment: chemical genetic growth profiling, strain panel (AID 1159580);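 note: tested at 20 µM; growth read once vehicle control cultures reached saturation at 30 °C; 1 = growth at the plate median or of vehicle wells; lower values mean less growth of the strain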
Settings: S. cerevisiae deletion strains, growth OD

Measured: normalized growth

CC(=O)O[C@@H]1CC2C(C)(C)[C@H](O)CC[C@]2(C)C2CC[C@@]3(C)[C@H](c4ccoc4)OC(=O)[C@H]4O[C@]43[C@@]21C (stereo partly specified)
inactive: locus YAL013W, strain DEP1, stronger effect = lower value 1.01 | locus YBR021W, strain FUR4, stronger effect = lower value 0.971 | locus YBR229C, strain ROT2, stronger effect = lower value 0.996 | locus YCL029C, strain bik1, stronger effect = lower value 0.997 | locus YDL035C, strain GPR1, stronger effect = lower value 0.983 | locus YDL074C, strain BRE1, stronger effect = lower value 0.994 | locus YDL101C, strain DUN1, stronger effect = lower value 1.02 | locus YDL134C, strain PPH21, stronger effect = lower value 0.982 | locus YDL185W, strain tfp1, stronger effect = lower value 1.02 | locus YDL192W, strain arf1, stronger effect = lower value 0.999 | locus YDR101C, strain arx1, stronger effect = lower value 0.993 | locus YDR150W, strain NUM1, stronger effect = lower value 1 | locus YDR162C, strain NBP2, stronger effect = lower value 1.01 | locus YDR318W, strain mcm21, stronger effect = lower value 1.02 | locus YDR388W, stronger effect = lower value 1.01 | locus YDR502C, strain sam2, stronger effect = lower value 1.02 | locus YEL061C, strain CIN8, stronger effect = lower value 1.01 | locus YER110C, stronger effect = lower value 1.03 | locus YER155C, strain BEM2, stronger effect = lower value 1.01 | locus YER167W, strain BCK2, stronger effect = lower value 1.01 | locus YGL078C, strain dbp3, stronger effect = lower value 1.04 | locus YGL086W, strain mad1, stronger effect = lower value 1.02 | locus YGL248W, strain PDE1, stronger effect = lower value 1.02 | locus YGR078C, strain PAC10, stronger effect = lower value 1.05 | locus YGR135W, strain pre9, stronger effect = lower value 1.06 | locus YGR252W, strain gcn5, stronger effect = lower value 1.03 | locus YHR030C, strain SLT2, stronger effect = lower value 1.01 | locus YHR079C, strain IRE1 (second series), stronger effect = lower value 1.01 | locus YHR094C, strain hxt1, stronger effect = lower value 1.01 | locus YHR129C, strain ARP1, stronger effect = lower value 1 | locus YHR200W, strain rpn10, stronger effect = lower value 1.01 | locus YIL066C, strain RNR3, stronger effect = lower value 0.984 | locus YIL073C, strain SPO22, stronger effect = lower value 1.03 | locus YIL125W, strain kgd1, stronger effect = lower value 1.01 | locus YIR030C, strain dcg1, stronger effect = lower value 1.01 | locus YJL095W, strain BCK1, stronger effect = lower value 1.03 | locus YJL134W, strain LCB3, stronger effect = lower value 1.01 | locus YJL168C, strain set2, stronger effect = lower value 1.02 | locus YJL187C, strain SWE1 (second series), stronger effect = lower value 1.03 | locus YKL009W, strain mrt4, stronger effect = lower value 0.996 | locus YKL068W, stronger effect = lower value 0.996 | locus YKL085W, strain MDH1 (second series), stronger effect = lower value 1.01 | locus YKL085W, strain MDH1, stronger effect = lower value 1.01 | locus YKR001C, strain vps1, stronger effect = lower value 1.01 | locus YLR039C, strain RIC1, stronger effect = lower value 1.07 | locus YLR058C, strain SHM2, stronger effect = lower value 1.01 | locus YLR102C, strain apc9, stronger effect = lower value 1.01 | locus YLR262C, strain YPT6, stronger effect = lower value 1.13 | locus YLR268W, strain sec22, stronger effect = lower value 0.975 | locus YLR342W, strain FKS1 (second series), stronger effect = lower value 1.02 | locus YLR371W, strain rom2, stronger effect = lower value 1.01 | locus YLR418C, strain cdc73, stronger effect = lower value 1.02 | locus YML016C, strain PPZ1, stronger effect = lower value 1.01 | locus YML032C, strain rad52, stronger effect = lower value 0.978 | locus YML124C, strain tub3, stronger effect = lower value 1.02 | locus YMR078C, strain ctf18, stronger effect = lower value 1.01 | locus YMR223W, strain ubp8, stronger effect = lower value 1 | locus YMR307W, strain GAS1, stronger effect = lower value 1.09 | locus YNL067W, strain RPL9B, stronger effect = lower value 1.04 | locus YNL153C, strain GIM3, stronger effect = lower value 1.04 | locus YNL233W, strain BNI4, stronger effect = lower value 1.02 | locus YNL250W, strain rad50, stronger effect = lower value 1.04 | locus YNL271C, strain bni1, stronger effect = lower value 1.03 | locus YNL298W, strain CLA4, stronger effect = lower value 1.01 | locus YNL307C, strain MCK1, stronger effect = lower value 1.02 | locus YNR052C, strain pop2, stronger effect = lower value 1.04 | locus YOL006C, strain TOP1, stronger effect = lower value 1.01 | locus YOL012C, strain htz1 0.714 | locus YOL147C, strain pex11, stronger effect = lower value 1.01 | locus YOR061W, strain CKA2, stronger effect = lower value 1 | locus YOR069W, strain VPS5, stronger effect = lower value 1.01 | locus YOR136W, strain idh2, stronger effect = lower value 1.01 | locus YOR144C, strain elg1, stronger effect = lower value 1.01 | locus YOR184W, strain ser1, stronger effect = lower value 0.993 | locus YOR316C, strain cot1, stronger effect = lower value 1.02 | locus YPL241C, strain CIN2, stronger effect = lower value 1.01 | locus YPR119W, strain clb2, stronger effect = lower value 1.01 | locus YPR141C, strain kar3, stronger effect = lower value 1 | locus YPR163C, strain tif3, stronger effect = lower value 1.02 | locus YPR167C, strain met16, stronger effect = lower value 1.02 | strain wtn01, stronger effect = lower value 0.984
